DT40 TDP1 no CPT: qHTS for Inhibitors of human tyrosyl-DNA phosphodiesterase 1 (TDP1): qHTS in cells in absence of CPT. AID 686978, 2013. Potency, µM (highest dose often 46.2 µM), for the others: at the top dose activity change, negative = growth inhibition, hits mostly inhibitors. hit rate 15% among 420,000. DT40 Tdp1-/- hTDP1 cells, no CPT, ATP luminescence, 48 h; further: nearly all actives have a fitted effect of over 55% in size
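Seeded 400 DT40-hTDP1 cells/well (vehicle DMSO, no 20 nM CPT); pinned compounds; ≥48 hr at 37 °C; CellTiter-Glo luminescence as viability measure.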
KAT2A inh: blocks human GCN5L2 histone acetyltransferase | Q92830 | GCN5L2 HAT assay, ThioGlo1 CoA-SH fluorescence | Potency, µM (doses to about 58.9 µM), inactives show at the highest dose activity change, negative = inhibition, most hits filed as inhibitors | hit rate 0.21% among 390,000
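ThioGlo1-coupled HAT assay: 20nM GCN5L2, 70uM acetyl-CoA, 75uM H3(1-25) peptide, pH 7.5. Fluorescence read at 340/540nm at start and after 20 min at room temperature.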
TDP1 cell CPT: DT40-hTDP1 cell growth loss with CPT. chicken DT40 Tdp1-/-;hTDP1 cells + 20 nM CPT, ATP luminescence, 48 h. Potency, µM (series often up to 46.2 µM), inactives show at the highest dose activity change, negative = growth inhibition, usual class: inhibitors. hit rate 12% among 420,000. AID 686979; further: nearly all actives have a fitted effect of over 55% in size
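Chicken DT40 Tdp1-/- cells complemented with human TDP1, 400 cells/well, exposed to compounds plus 20 nM camptothecin for at least 48 h at 37 C; viability read as ATP content by CellTiter-Glo luminescence.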
VDR inh: inhibitors of human vitamin D receptor; Potency, µM, for the others: max response, negative = inhibition, actives largely listed as inhibitors; VDR-SRC2-3 peptide fluorescence polarization, 2 h; hit rate 0.93% among 400,000; P11473
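After 23 nl compound addition and a short centrifugation, plates sat for 2 hours at ambient temperature; polarization of fluorescence then indicated loss of VDR binding to peptide SRC2-3.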
TDP1 block: blocks human tyrosyl-DNA phosphodiesterase 1 | Q9NUW8 | Potency, µM (titrated, usually from 130 µM), without a hit: at the highest dose activity change, negative = inhibition, usual class: inhibitors | hit rate 0.28% among 350,000 | AID 485290 | recombinant TDP1, AlphaScreen DNA substrate cleavage; further: nearly all actives have a fitted effect of over 40% in size
Target sequence (Q9NUW8 whole entry, looked up): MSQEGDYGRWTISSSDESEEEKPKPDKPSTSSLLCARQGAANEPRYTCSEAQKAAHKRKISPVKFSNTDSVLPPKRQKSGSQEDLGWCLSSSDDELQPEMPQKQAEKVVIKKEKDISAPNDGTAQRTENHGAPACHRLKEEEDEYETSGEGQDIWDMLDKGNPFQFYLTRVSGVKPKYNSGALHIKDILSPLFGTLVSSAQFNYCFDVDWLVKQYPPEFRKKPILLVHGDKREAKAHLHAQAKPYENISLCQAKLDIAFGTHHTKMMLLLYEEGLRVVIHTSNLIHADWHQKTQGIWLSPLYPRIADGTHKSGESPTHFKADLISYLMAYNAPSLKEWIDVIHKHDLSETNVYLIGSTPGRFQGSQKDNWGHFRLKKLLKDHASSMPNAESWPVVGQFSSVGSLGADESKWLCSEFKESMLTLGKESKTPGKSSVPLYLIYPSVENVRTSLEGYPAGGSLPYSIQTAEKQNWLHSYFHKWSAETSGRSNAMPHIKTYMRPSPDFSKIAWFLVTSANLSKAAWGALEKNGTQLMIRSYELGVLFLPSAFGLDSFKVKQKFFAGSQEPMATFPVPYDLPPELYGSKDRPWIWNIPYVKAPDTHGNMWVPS
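AlphaScreen read-out: signal falls as enzyme removes the 3' tyrosine-FITC from a 5'-biotinylated DNA oligo (15 nM, 5 min, RT). Enzyme was E. coli-made recombinant Tdp1 at 1 nM, exposed to compound for 15 min beforehand; beads 10 ug/ml, 10 min.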
PLK1 PBD block: blocks phosphopeptide binding to human PLK1 polo-box domain. Potency, µM, inactives show max response, negative = inhibition, hits mostly inhibitors. hit rate 2.8% among 360,000. P53350. Plk1 PBD binding of FITC phosphopeptide, fluorescence polarization; further: series mostly up to about 57 µM; nearly all actives have a fitted effect of over 65% in size
TbPYK inh: confirmation of Trypanosoma brucei pyruvate kinase inhibitors. shares compounds with PLK1 PBD block. recombinant TbPYK, Kinase-Glo ATP luminescence. Potency, µM (titrated, usually from 76.9 µM), without a hit: at the top dose activity change, negative = inhibition, actives largely listed as inhibitors. hit rate 67% among 890. AID 720569; further: nearly all actives have a fitted effect of over 70% in size
TbPYK orthogonal: orthogonal confirmation of Trypanosoma brucei pyruvate kinase inhibitors. shares compounds with PLK1 PBD block. recombinant TbPYK, ADP-Glo luminescence, 60 min. Potency, µM (titrated, usually from 76.9 µM), for inactives: top-dose activity change, negative = inhibition, actives largely listed as inhibitors. hit rate 62% among 890. AID 720584; further: nearly all actives have a fitted effect of over 75% in size
The depositor's hits bear a star; u = inconclusive; x = not tested or not shown; [ ] = another dose, or the depositor's remark. Hits are enriched below; roughly 18% of the tested compounds scored in any of these assays. The call rests on the fitted dose curve; in most records, active means well fitted curve in the direction sought with a large enough effect; inconclusive means small, poorly fitted or top-dose-only effect, or another doubt; inactive means no such curve, though single readings can be large; an effect the other way counts as inactive or inconclusive. On the % scale 0 is the no-effect control and ±100 the full control effect; potency means the concentration at half of the fitted maximal effect.

SMILES	DT40 TDP1 no CPT	KAT2A inh	TDP1 cell CPT	VDR inh	TDP1 block	PLK1 PBD block	TbPYK inh	TbPYK orthogonal
COC(=O)c1ccc(C2Nc3ccc(/C(C)=N/NC(=O)C(OC)c4ccccc4)cc3C3C=CCC32)cc1 (stereo unspecified)	15µM*	-27%	13µM*	-28%	0%	-16%	u	u
COc1cc(-c2nc(-c3ccccc3)c(-c3ccc(F)cc3)[nH]2)cc2c1OCO2	u	-10%	u	-5%	8%	-2%	x	x
CC(=O)Nc1ccc2c(c1)Cc1cc(N3C(=O)C=CC3=O)ccc1-2	1.3µM*	x	1µM*	28µM*	x	3µM*	8.9µM*	6.3µM*
O=C(Nc1ccncc1Cl)c1ccncc1	9%	-7%	-14%	2%	4%	-5%	x	x
CCOc1cc(/C=N/N=C2/NC(=O)C(CC(=O)O)S2)ccc1OCc1ccc(Cl)cc1 (stereo unspecified)	13%	u	16%	-16%	x	u	16µM*	32µM*
CC1(C)Cc2c(C#N)c(NCCc3ccccc3)nc(-c3ccco3)c2CO1	u	-4%	u	u	x	u	u	13µM*
O=C(Nc1ccc(Cl)c(Cl)c1)c1cc(S(=O)(=O)N2CCN(c3cccc(Cl)c3)CC2)ccc1F	u	1%	u	2%	8%	x	x	x
CC1(C(=O)NS(=O)(=O)c2ccc(Cl)cc2)CCN1C(=O)C1(c2ccccc2)CCCC1 (stereo unspecified)	u	x	u	x	x	-8%	x	x
CCOc1ccc(NC2OC(CO)C(O)C(O)C2O)c([N+](=O)[O-])c1 (stereo unspecified)	-3%	-4%	2%	-10%	2%	-6%	x	x
N#Cc1ccc(N=c2ssnc2Cl)cc1	7.3µM*	10µM*	5.2µM*	14µM*	2%	1.3µM*	7.1µM*	7.9µM*
COc1ccc(N2C3=C(CC4=C2CCCC4=O)C(=O)CCC3)cc1	u	-12%	u	-22%	8%	21µM*	-7%	-23%
COc1ccc(OC)c(S(=O)(=O)Nc2cc3c(cc2N2CCCC2)n(C)c(=O)c(=O)n3C)c1	23µM*	-7%	21µM*	u	5%	21µM*	-21%	u
Cc1nn(-c2cc(C(F)(F)F)ccc2Cl)c2nc(C(Cl)(Cl)Cl)[nH]c(=O)c12	-20%	-22%	5%	-25%	x	u	x	x
Cc1ccc(-n2ncc3c(N4CCCCCC4)ncnc32)cc1	u	0%	u	-3%	-3%	x	x	x
O=C(Nc1nc2ccc(S(=O)(=O)N3CCCC3)cc2s1)c1ccccn1	2.9µM*	-9%	6.5µM*	-21%	8%	-16%	u	u
O=C(O)CCc1ccc(-c2ccc(Cl)cc2)o1	-1%	-9%	-14%	u	8%	u	u	u
Cc1cccc(N(C)C(=O)c2cc3c(=O)oc4ccc(C)cc4c3s2)c1	-25%	-1%	-2%	-5%	2%	x	x	x
O=C(COc1ccccc1)NCC(=O)N/N=C/c1ccc(Cl)cc1	3%	-7%	-15%	-13%	5%	-11%	x	x
COc1cccc(C(=O)Nc2cccc(C(=O)OCc3cc(=O)n4c(C)csc4n3)c2)c1	u	11%	u	10%	4%	x	x	x
Cc1onc(-c2c(F)cccc2Cl)c1C(=O)N1CCCc2ccccc21	18µM*	-1%	u	26%	4%	-2%	8.9µM*	7.9µM*
